Data as given in PubChem BioAssay (NCATS).
Records with an inconclusive call do not appear. Calls of active or inactive are those of the source. Calls follow the shape of the full dose curve.

These compounds were tested against Cytochrome P450 1A2 (Homo sapiens) (UniProt P05177) (assay: p450-cyp1a2 (AID 410)). Details: recombinant CYP1A2, luciferin-ME demethylation, luminescence; series mostly up to 57 µM.
Method: The P450 gene superfamily is involved in metabolism and the clearance of xenobiotics. This assay used human CYP1A2 to measure the demethylation of luciferin 6' methyl ether (Luciferin-ME; Promega-Glo) to luciferin. The luciferin is then measured by luminescence after the addition of a luciferase detection regeant. Luciferin-ME concentration in the assay was equal to its Km for CYP1A2.
NCGC Assay Protocol Summary:
Two uL of enzyme and substrate mix (final concentrations: 20nM CYP1A2, 100uM Luciferin-ME, 100mM KPO4) were dispensed into a white, solid bottom 1536-well microtiter plate. 23nL of compound was transferred by a pin tool. The plate was incubated at room temperature for 10 min. Two uL of an NADPH regeneration solution (Promega supplied reagent) was dispensed and the reaction was allowed to continue for 60 min at room temperature. Then the reaction was stopped by reconstituted detection reagent. After another 20 min of incubation the plate was read on the ViewLux (Perkin Elmer) at 60 sec exposure and 2x2 binning. This protocol was carried out with Promega-Glo reagents and further information can be found at http://www.promega.com/tbs/tb325/tb325.pdf. Data were normalized to the to AC100 inhibition (57 uM furafylline).
Potency is read from the fitted curve at half-maximal effect.

Cytochrome P450 1A2 (Homo sapiens), sequence (P05177 whole entry, looked up): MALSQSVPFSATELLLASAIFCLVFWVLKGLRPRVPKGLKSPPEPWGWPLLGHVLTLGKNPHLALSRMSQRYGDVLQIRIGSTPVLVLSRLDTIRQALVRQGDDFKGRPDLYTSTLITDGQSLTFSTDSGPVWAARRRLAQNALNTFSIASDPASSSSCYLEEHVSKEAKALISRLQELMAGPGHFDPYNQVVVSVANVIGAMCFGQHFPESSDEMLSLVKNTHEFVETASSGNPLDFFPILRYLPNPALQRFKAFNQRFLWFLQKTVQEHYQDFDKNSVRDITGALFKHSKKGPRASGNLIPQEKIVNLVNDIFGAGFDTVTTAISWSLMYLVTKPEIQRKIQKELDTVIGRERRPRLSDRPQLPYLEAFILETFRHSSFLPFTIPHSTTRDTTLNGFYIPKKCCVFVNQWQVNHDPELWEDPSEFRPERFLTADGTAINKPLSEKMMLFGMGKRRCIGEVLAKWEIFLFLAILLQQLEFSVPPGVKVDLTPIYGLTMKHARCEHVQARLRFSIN

Structure (SMILES) | Potency
COc1cccc(-c2ccc3ncnc(NCc4ccc(OC)cc4OC)c3c2)c1 | 2.51 µM (active)
COCCNc1ncnc2ccc(-c3ccccc3OC)cc12 | 2 µM (active)
COc1ccc2[nH]cc(CCNc3nc(-c4ccccc4OC)nc4ccccc34)c2c1 | 6.31 µM (active)
Cc1cccc(CNc2ncncc2-c2ccccc2C)c1 | 2.51 µM (active)
N#CCCn1c(=O)c(-c2cccc(C#N)c2)nc2cnc(Oc3cccc(Cl)c3)nc21 | inactive
CN(C)c1ccc(-c2cncnc2NCCN2CCOCC2)cc1 | 15.8 µM (active)
COc1ccccc1CNc1ncncc1-c1ccccc1C(F)(F)F | 15.8 µM (active)
CN(C)c1ccc(-c2nccc(Nc3ccc(F)cc3)n2)cc1 | 0.501 µM (active)
O=c1c(CCc2ccccc2)nc2cnc(Oc3ccccc3)nc2n1C1CC1 | 7.94 µM (active)
COc1ccc(-c2oc3ccc(C)cc3c(=O)c2O)cc1OC | 0.251 µM (active)
CCNc1ncc2nc(CCc3ccccc3)c(=O)n(CCC#N)c2n1 | 3.98 µM (active)
COc1ccc2[nH]cc(CCNc3ncncc3-c3ccccc3OC)c2c1 | 2.51 µM (active)
Cc1cnc(CNc2ncnc3ccc(-c4ccc(N(C)C)cc4)cc23)cn1 | 1 µM (active)
COc1cccc(Cn2c(=O)cnc3cnc(N(C)C)nc32)c1 | 6.31 µM (active)
COc1ccccc1-c1nc(NC2CC2)c2ccccc2n1 | 0.316 µM (active)
CN1CCN(c2ncc3nc(-c4ccccc4)c(=O)n(Cc4cccs4)c3n2)CC1 | 15.8 µM (active)
Cc1cnc(CNc2ncnc3ccc(-c4ccccc4C)cc23)cn1 | 6.31 µM (active)
CN1CCN(c2ncnc3ccc(-c4cccc(C#N)c4)cc23)CC1 | 1.26 µM (active)
CCNc1ncc2nc(C)c(=O)n(CCc3ccccc3)c2n1 | 1.58 µM (active)
N=C(N)c1ccc(N=Nc2c(O)ccc3c2[nH]c2ccccc23)cc1 | 1.58 µM (active)

Structure (SMILES) | Potency
c1ccc(CNc2nc(-c3cccnc3)nc3ccccc23)cc1 | 0.398 µM (active)
O=c1ccc2cc3ccoc3cc2o1 | 0.0316 µM (active)
COc1cccc(Nc2ncc3nc(-c4ccc(F)cc4)c(=O)n(CCC#N)c3n2)c1 | 3.98 µM (active)
Clc1ccccc1-c1nc(Nc2ccncc2)c2ccccc2n1 | 0.501 µM (active)
CC(C)=CCc1c(O)cc(O)c2c1O[C@H](c1ccccc1)CC2=O | 0.316 µM (active)
COc1cccc(Cn2c(=O)c(CCc3ccccc3)nc3cnc(N4CCN(C)CC4)nc32)c1 | 15.8 µM (active)
O=C(c1ccco1)N1CCC2(CC1)CN(c1cccc(-c3ccccc3)c1)C2 | 7.94 µM (active)
c1ccc(Nc2nc(-c3ccoc3)nc3ccccc23)cc1 | 0.2 µM (active)
CN(C)c1ccc(-c2nccc(NCc3cccs3)n2)cc1 | 0.398 µM (active)
COc1ccc2[nH]cc(CCNc3ncncc3-c3ccccc3Cl)c2c1 | 0.631 µM (active)
CN1CCN(c2ncc3nc(-c4cn(C)c5ccccc45)c(=O)n(CCC#N)c3n2)CC1 | 15.8 µM (active)
c1ccc(Nc2nc(-c3cccnc3)nc3ccccc23)cc1 | 0.398 µM (active)
CN(Cc1ccco1)c1nc(-c2cccnc2)nc2ccccc12 | 0.316 µM (active)
COc1ccc(Oc2ncc3nc(-c4cccc(C#N)c4)c(=O)n(CCC#N)c3n2)cc1 | 25.1 µM (active)
O=C1C=C(NCCc2cc(Br)c(O)c(Br)c2)C(=O)c2ncccc21 | 3.16 µM (active)
Cn1cc(-c2nc3cnc(N4CCNCC4)nc3n(CCc3ccccc3)c2=O)c2ccccc21 | 15.8 µM (active)
COc1cccc(Nc2ncc3ncc(=O)n(CCC#N)c3n2)c1 | 1 µM (active)
CN(C)c1ncc2nc(CCc3ccccc3)c(=O)n(-c3ccccc3)c2n1 | 0.794 µM (active)
CN1CCN(c2ncc3nc(-c4cccs4)c(=O)n(CCc4ccccc4)c3n2)CC1 | 2.51 µM (active)
COc1ccc2[nH]cc(CCNc3ncncc3-c3ccccc3C)c2c1 | 0.631 µM (active)
